Sampled rows, rich in hits. Any-hit rate of the full collection: about 9.4%.
ELG1 genotoxic = qHTS screen for small molecules that induce genotoxicity in human embryonic kidney (HEK293T) cells expressing luciferase-tagged ELG1; HEK293T ELG1-luciferase reporter, luminescence, 16 h; Potency, µM (top dose mostly 46 µM), for the others: at the top dose activity change, positive = activation, hits mostly activators; hit rate 1.3% among 330,000; note: % of control where 0% means no effect; nearly all actives have a fitted effect of over 60% in size
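Step 1: seed 2,000 HEK293T ELG1-luciferase cells per well. Step 2: add compound or DMSO, incubate 16 hr at 37 °C. Step 3: ONE-Glo, 30 min at room temperature, read luminescence.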
Rab9 promoter act = qHTS Assay for Rab9 Promoter Activators | Huh7 Rab9 promoter-luciferase reporter, luminescence, 24 h | AID 485297, 2010 | Potency, µM (top dose mostly 9.22 µM), for the others: at the highest dose activation, negative = inhibition, usual class: activators | hit rate 2.8% among 320,000; note: % of control where 0% means no effect; nearly all actives have a fitted effect of over 60% in size
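Luciferase signal after 10 min detection reagent at ambient indicates Rab9 promoter upregulation; stably transfected Huh7 cells were treated 24 h with compound in DMSO at 37 °C, 5% CO2.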
NPC1 promoter act = qHTS Assay for NPC1 Promoter Activators; hit rate 2.4% among 320,000; Potency, µM (highest dose often 9.22 µM), for the others: at the top dose activation, hits mostly activators; Huh7 NPC1 promoter luciferase reporter, 24 h; note: % of control where 0% means no effect; nearly all actives have a fitted effect of over 60% in size
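Stably transfected Huh7 (NPC1 promoter→luciferase), 1500 cells/well in Opti-MEM + 10% FBS, 2 h settle, then compound 24 h at 37 °C. Luminescence after 10 min with Amplite reagent.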
SMN2 splice up = qHTS Assay for Enhancers of SMN2 Splice Variant Expression. HEK293 SMN2-luciferase splicing reporter, luminescence, 30-36 h. Potency, µM (highest dose often 46.1 µM), for the others: at the highest dose activity change, positive = activation, most hits filed as activators. hit rate 2.8% among 210,000. AID 1458, 2008; note: % of control where 0% means no effect; nearly all actives have a fitted effect of over 55% in size
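qHTS luciferase splicing reporter: luminescence rises when SMN2 exon 7 is included in transfected HEK293 cells. Compound exposure lasted 30-36 h at 37C, with 4.5 mM final sodium butyrate as control, followed by a ONE-Glo read.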
FLuc counter = qHTS profiling assay for firefly luciferase inhibitor/activator using purifed enzyme and Km concentrations of substrates (counterscreen for miR-21 project); Potency, µM (top dose mostly 57.5 µM), without a hit: top-dose activity change, negative = inhibition, actives largely listed as inhibitors; AID 588342, 2011; purified FLuc, Km substrates, luminescence inhibition; hit rate 6.9% among 360,000; Luciferin 4-monooxygenase (Photinus pyralis), P08659;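 note: plate controls were vehicle for no effect and reference inhibitor for full effect; nearly all actives have a fitted effect of over 55% in size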
Target sequence (P08659 whole entry, looked up): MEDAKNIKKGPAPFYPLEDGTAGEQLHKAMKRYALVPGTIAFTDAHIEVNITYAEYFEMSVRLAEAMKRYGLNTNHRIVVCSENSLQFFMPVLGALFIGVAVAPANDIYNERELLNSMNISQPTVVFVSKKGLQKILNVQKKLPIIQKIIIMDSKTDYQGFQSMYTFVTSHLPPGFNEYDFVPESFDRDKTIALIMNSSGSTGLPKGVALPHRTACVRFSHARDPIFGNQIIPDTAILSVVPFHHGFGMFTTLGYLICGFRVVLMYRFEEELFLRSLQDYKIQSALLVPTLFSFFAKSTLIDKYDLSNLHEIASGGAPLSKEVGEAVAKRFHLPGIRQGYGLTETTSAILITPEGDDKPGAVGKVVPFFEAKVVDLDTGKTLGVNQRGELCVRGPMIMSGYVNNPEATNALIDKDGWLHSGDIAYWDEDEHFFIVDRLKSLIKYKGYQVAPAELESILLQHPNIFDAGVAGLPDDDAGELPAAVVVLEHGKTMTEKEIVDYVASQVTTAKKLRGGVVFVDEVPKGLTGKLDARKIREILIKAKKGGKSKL
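Purified P. pyralis luciferase, 10 nM final, with Km-level 10 uM D-luciferin and 10 uM ATP in 50 mM Tris acetate pH 7.5, 10 mM Mg acetate, 0.01% Tween-20, 0.05% BSA; 6-point qHTS titration about 60 µM downward; luminescence read.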
ELG1 DNA repair = qHTS screen for small molecules that inhibit ELG1-dependent DNA repair in human embryonic kidney (HEK293T) cells expressing luciferase-tagged ELG1; HEK293T ELG1-luciferase reporter, luminescence, 16 h; DNA damage induced by 5-fluorouridine; Potency, µM (series often up to 46.1 µM), for the others: at the top dose activity change, negative = inhibition, hits mostly inhibitors; hit rate 2.3% among 330,000; AID 504467, 2011; note: % is set by controls: 0 for no effect and ±100 for the full control effect; nearly all actives have a fitted effect of over 55% in size
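In this reporter screen, reduction of luminescence relative to DMSO vehicle indicated activity. Compounds and 5-fluorouridine were added together to 2,000 cells per well, incubated for 16 hr at 37 °C, then developed with ONE-Glo.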
Active calls of the source: *; [ ] = another dose, or the depositor's remark. Calls come from the whole dose curve; as a rule, active = well fitted curve in the direction sought with a large enough effect; inconclusive = small, poorly fitted or top-dose-only effect, or another doubt; inactive = no such curve, though single readings can be large; an effect the other way counts as inactive or inconclusive. Potency is the fitted concentration of half-maximal effect.

For COc1ccc(C(=O)N2CCN(c3ccc(NC(=O)Cc4ccccc4)cc3)CC2)cc1 the results were ELG1 genotoxic -7%, Rab9 promoter act -3%, NPC1 promoter act 0%, FLuc counter 0% and ELG1 DNA repair 9.2µM*.
`Cc1occc1C(=O)Nc1cccc(C(=O)NCc2ccccc2)c1` gave ELG1 genotoxic -4%, Rab9 promoter act -8%, NPC1 promoter act -1%, SMN2 splice up -8%, FLuc counter 1% and ELG1 DNA repair inconclusive.
Cc1ccc(/C=C2\CCCC3=C2NC(=S)NC3c2ccc(C)cc2)cc1 (centres undefined) was read as ELG1 genotoxic -4%, Rab9 promoter act -2%, NPC1 promoter act 0%, SMN2 splice up -15%, FLuc counter -8% and ELG1 DNA repair 2%.
Screening O=C(O)CCCN1C(=O)/C(=C\C(Cl)=C\c2ccccc2)SC1=S returned ELG1 genotoxic -9%, Rab9 promoter act -48%, NPC1 promoter act -38%, FLuc counter 9.5µM* and ELG1 DNA repair -9%.
For CC1(C)O[C@@H]2[C@@H](O1)C(c1ccccc1)(c1ccccc1)OP(=O)(O)OC2(c1ccccc1)c1ccccc1 the results were SMN2 splice up 10%.
Cc1c(Cl)cccc1NC(=O)C(C)n1nc(C)c2c(C)n(-c3ccccc3)nc2c1=O (centres undefined) was read as FLuc counter -12%.
Screening COc1cccc(CN(C(=O)Cc2c[nH]c3ccccc23)C(C(=O)NC2CCCCC2)c2ccc(C)o2)c1 (centres undefined) returned ELG1 genotoxic -7%, Rab9 promoter act -2%, NPC1 promoter act -3%, SMN2 splice up -20%, FLuc counter -1% and ELG1 DNA repair 18µM*.
For Brc1ccccc1/C=N/Nc1ccccn1 the results were ELG1 genotoxic inconclusive, Rab9 promoter act 19%, NPC1 promoter act 1%, SMN2 splice up inconclusive, FLuc counter inconclusive and ELG1 DNA repair inconclusive.
For CCOC(=O)c1c(C)[nH]c(C)c1S(=O)(=O)N1CCN(c2cccc(C(F)(F)F)c2)CC1 the results were FLuc counter -6%.
`CCOC(=O)c1c(C)n(-c2ccccc2)c2ccc(OC(=O)c3cc(OC)cc(OC)c3)cc12` gave SMN2 splice up 2% and FLuc counter -11%.
`COC(=O)C1=C(CS(=O)(=O)c2ccc(C)cc2C)NC(=O)NC1c1ccc(C)cc1` (centres undefined) gave SMN2 splice up -4% and FLuc counter 2%.
For COc1ccccc1CNC(=O)C1CCC(CNS(=O)(=O)c2ccc3c(c2)CCCC(=O)N3)CC1 (centres undefined) the results were FLuc counter 6%.
CC(=O)c1cccc(NC(=O)c2noc3c2CCCC3)c1 was read as SMN2 splice up 2.8µM* and FLuc counter 11µM*.
`Cc1csc(SCC(=O)Nc2ccc3c(c2)OCCO3)n1` gave ELG1 genotoxic inconclusive, Rab9 promoter act inconclusive, NPC1 promoter act 25%, SMN2 splice up inconclusive, FLuc counter 21µM* and ELG1 DNA repair inconclusive.
`N#Cc1ccc(CSc2nnc(-c3cnccn3)o2)cc1` gave ELG1 genotoxic -2%, Rab9 promoter act -4%, NPC1 promoter act -1%, SMN2 splice up -3%, FLuc counter 0% and ELG1 DNA repair 1%.
`COc1ccc(-c2nn(-c3ccccc3)cc2/C=C/C(=O)NCCCn2ccnc2)cc1OC` gave ELG1 genotoxic -10%, Rab9 promoter act 4%, NPC1 promoter act 0%, FLuc counter 27µM* and ELG1 DNA repair 16µM*.
`O=c1c(C=NCc2cccnc2)c(C(F)(F)F)[nH]n1-c1nc2ccccc2s1` gave ELG1 genotoxic -6%, Rab9 promoter act 1%, NPC1 promoter act -2%, FLuc counter 2% and ELG1 DNA repair 13%.
For CCC(=O)NC1Cc2ccccc2C(c2ccccc2)C1 (centres undefined) the results were SMN2 splice up -7%.
For COc1ccc(C(=S)Nc2ccc(N(C)C)cc2)cc1 the results were ELG1 genotoxic inconclusive, Rab9 promoter act 2.8µM*, NPC1 promoter act 3.2µM*, SMN2 splice up 11µM*, FLuc counter 1.5µM* and ELG1 DNA repair inconclusive.
For O=C(CCCCn1c(=O)c2ccccc2n(Cc2cccc(F)c2)c1=O)NCCc1ccccc1 the results were SMN2 splice up 0% and FLuc counter -9%.
Screening Cc1cccc(NC(=O)c2ccc(-c3ccccc3)s2)c1 returned SMN2 splice up inconclusive and FLuc counter 2.4µM*.
`O=C(N/C(=N\O)c1ccccc1)Nc1ccc(Cl)cc1` gave ELG1 genotoxic inconclusive, Rab9 promoter act -5%, NPC1 promoter act 1%, FLuc counter 17µM* and ELG1 DNA repair 21%.
O=C(c1cc(-c2ccc(O)cc2)on1)N1CCCC1 was read as ELG1 genotoxic 4.6µM*, Rab9 promoter act 0.4µM*, NPC1 promoter act 0.45µM*, FLuc counter 6µM* and ELG1 DNA repair inconclusive.
Screening O=C(Nc1ccc(F)cc1)C1CCN(c2ncnc3c2nc2n3CCCCC2)CC1 returned ELG1 genotoxic -6%, Rab9 promoter act 1%, NPC1 promoter act -16%, FLuc counter 3% and ELG1 DNA repair inconclusive.
`Cc1ccc2c(c1)C(c1ccccc1)N(C(=O)c1ccccc1)CC(=O)N2` (centres undefined) gave ELG1 genotoxic -4%, Rab9 promoter act 1%, NPC1 promoter act 1%, FLuc counter -1% and ELG1 DNA repair -9%.
For Cc1cc(=O)oc2c(OS(C)(=O)=O)c(OS(C)(=O)=O)ccc12 the results were SMN2 splice up -7%[9.22 µM].
Screening Cc1ccc(NC(=S)NNC(=O)c2c(Cl)c(C)nn2C)cc1 returned ELG1 genotoxic -6%, Rab9 promoter act 1%, NPC1 promoter act -2%, FLuc counter -1% and ELG1 DNA repair -7%.

Screening data from PubChem BioAssay.
